Measured values as given in ChEMBL document CHEMBL4513216, “Probing the Open Global Health Chemical Diversity Library for Multistage-Active Starting Points for Next-Generation Antimalarials” (ACS Infect Dis, 2020).
In all, about 69,000 compounds went through this assay and about 8,600 (12%) showed an effect of 50% or more. The list comes from a sample in which strong results are over-represented; it also holds similar structures and randomly drawn compounds.

Tested on: Plasmodium berghei
Assay: Screen against P. berghei liver stage (PbLuc), transformed with Luciferase, at 10uM
Assay type: functional, HepG2
Details: tested at 10 uM

| SMILES | INHIBITION |
| --- | --- |
| COc1cccc(CNc2cc(C)nc(-c3ccncc3)n2)c1O | 78.9% |
| O=C1N(Cc2ccc(F)c(F)c2)CCCC12CCN(C1CCCCC1)C2 (configuration not stated) | 81.7% |
| COc1ccc(-c2nc(CCNC(=O)NC3CCC(O)CC3)co2)cc1 (configuration not stated) | 50.6% |
| CC(=O)N(C)Cc1ncn2c1CN(C(=O)C1CCCO1)CCC2 (configuration not stated) | -0.453% |
| CC(=O)N1CCN(C(=O)c2cnc(OC(C)C)c(Cl)c2)CC1 | -2.32% |
| CN1CC[C@]2(CN(CC3CC3)C[C@H]2c2ccccc2)C1=O | 52.4% |
| FC(F)(F)CN1CCC(CNc2nc3ccccc3o2)C1 (configuration not stated) | 24.8% |
| Cc1cc2ccccc2n1CC(=O)N[C@@H](C)C(=O)O | 4.93% |
| Cc1nn2c(N3CCCC(C(N)=O)C3)cc(-c3ccccc3)nc2c1C (configuration not stated) | -32.2% |
| CN(C(=O)C1CCC1)C1CCN(c2ccccc2Cl)C1=O (configuration not stated) | 1.74% |
| COc1c(C2CCCN2C(=O)c2ccc(C#N)cc2)c(C)nn1C (configuration not stated) | 7.67% |
| CC(C)CC(NC(=O)OC(C)(C)C)C(N)=O (configuration not stated) | 13.9% |
| Cc1nnc2n1CCN(CC(=O)N1CCc3ccccc3C1)C2 | 50.7% |
| CCN(CC1CCOC1)C(=O)NCc1nnc2n1CCC2 (configuration not stated) | 42% |
| Cc1c(O)cccc1C(=O)N1CCCC2(C1)C(=O)N(C)c1ccccc12 (configuration not stated) | 17.7% |
| COCC(=O)NCC1CCC(c2ccnc3ncnn23)CC1 (configuration not stated) | 15.5% |
| COCCN1CCC2(CCCN(c3ncccn3)C2)C1 (configuration not stated) | 48.3% |
| CS(=O)(=O)NC(c1ccccc1)c1ccc2c(c1)CCCO2 (configuration not stated) | -9.98% |
| Cc1ccsc1CN1CCc2nc3ccsc3c(=O)n2CC1 | 35.2% |
| N#Cc1cccc(CN2C[C@@H]3CN(c4ncccn4)C[C@@H]3C2)c1 | 8.66% |
| CCOC(=O)N1CCN(c2nc(C)ncc2CC)CC1 | 47.1% |
| COc1cc(CNC(=O)Nc2nncs2)ccc1O | -73.6% |
| COc1ccccc1CNCc1nn(-c2ccccc2)c2c1CCC2 | 36.8% |

| SMILES | INHIBITION |
| --- | --- |
| O=C(c1cccc(-c2ccc(F)cc2)c1)N1CCCC(O)(CO)CC1 (configuration not stated) | -122% |
| COc1cc(C(=O)Nc2cn[nH]c2)ccc1C | 10.45% |
| Cc1sc(Br)cc1S(=O)(=O)NCCN | 45% |
| Cc1noc(C)c1CC(=O)N1CCc2sccc2C1 | 19.2% |
| Cc1nn(C)c(N2CCOCC2)c1CNCc1ccc2c(c1)OCO2 | 7.67% |
| CC(c1nnc(-c2ccccc2)o1)N1CCC(Nc2ccccc2)CC1 (configuration not stated) | 31.5% |
| O=C(CCNc1ncccn1)N1CCCC(n2ccnc2)C1 (configuration not stated) | 21.1% |
| N#Cc1cnc(NCc2cccc(C(=O)N3CCCC3)c2)c(Cl)c1 | 57.5% |
| CCN(C)C(=O)NCC1(CN2CCOCC2)CCCCC1 | 5.76% |
| CNc1snc(C)c1C(=O)N1CCCC(n2ccnc2)C1 (configuration not stated) | 33.8% |
| CCOc1ncccc1NC(=O)N1CCOCC1C (configuration not stated) | 52.2% |
| COc1ccccc1OCCNCc1c(C)nn(C)c1N(C)C | -11.98% |
| CC(C)c1nc(CN2CCCC2c2cnn(C)c2)cs1 (configuration not stated) | 19.4% |
| COCCCN1CC2(CCN(C(=O)c3ccc(=O)n(C)c3)CC2)CC1=O | -14.7% |
| OC(COCc1ccccc1F)CN1CCC(Cn2cccn2)CC1 (configuration not stated) | 46.3% |
| CC(C)CN1C(=O)CC[C@H]2CN(C(=O)Cn3ccc(=O)cc3)CC[C@H]21 | 33.9% |
| Cc1noc(C)c1CN(C)CC(c1cccs1)N1CCOCC1 (configuration not stated) | -54.6% |
| Cc1nc2ccc(S(=O)(=O)Nc3c(C)nn(CC(=O)O)c3C)cc2s1 | 34.7% |
| O=C(c1cccnc1N1CCN(CCO)CC1)N1CCCC1 | 43.6% |
| CSCC[C@H]1CN2CCC[C@H]2CN1Cc1cn(C)nc1C | 5.11% |
| CCC[C@H]1CN(Cc2ccc(N(C)C)nc2)C[C@@H]1NS(=O)(=O)CC | 46.6% |
| Cc1csc(CN2CCC[C@]3(C[C@@H](OCC4CC4)CO3)C2)n1 | 35.6% |
| Cc1ncnc2c1CCN(C(=O)c1ccncc1F)CC2 | 68.4% |

| SMILES | INHIBITION |
| --- | --- |
| Cc1ccc(C)c(-n2cc(CN3CC[C@@H](O)C3)c(-c3ccccc3)n2)c1 | 39.9% |
| CCNC(=O)N(C)C1CCCc2nc(C)sc21 (configuration not stated) | 64.9% |
| CS(=O)(=O)N1CCCC1Cn1cccn1 (configuration not stated) | 20.8% |
| CCc1noc(CS(=O)(=O)CC(=O)N2c3ccccc3CC2C)n1 (configuration not stated) | -21% |
| O=C(c1cscn1)N1C[C@H]2CCC[C@@]2(COCc2ccccn2)C1 | 64.7% |
| Cc1c(CN2CCCC(C(=O)Nc3ccccc3)C2)cc(C#N)n1C (configuration not stated) | 74% |
| CCN(CC)c1ccc2ccc(C(=O)N(C)C)cn12 | 57.1% |
| CCc1nc(CNCC2CCCN2c2cccnn2)no1 (configuration not stated) | 23.4% |
| Cc1ccccc1C(=O)N1CCCn2nnc(Cn3cccn3)c2C1 | -16.9% |
| CCc1cc(CNC(=O)Nc2cc(F)ccc2N2CCCCC2)on1 | 26.6% |
| Cc1ccc(C2COCCN2C(=O)c2cccc(N(C)C)c2)o1 (configuration not stated) | 32.9% |
| NC(=O)C1(Cc2ccc(-c3ccccc3)cc2)CCNC1 (configuration not stated) | 52.7% |
| CC(C)CCN1CC2(CCCN(C(=O)CNC(=O)N(C)C)C2)CCC1=O (configuration not stated) | 19.4% |
| CCC(CO)N(C/C(C)=C/c1ccco1)Cc1ccsc1 (configuration not stated) | 42.3% |
| Cc1ncccc1-c1cc2cccnc2n1CCCNC(=O)C(C)(C)C | 27.6% |
| O=C(c1cn(CC(=O)N2CCCCCC2)c2ccccc12)C1CC1 | 27.8% |
| CNC(=O)[C@@]12CCCN(c3ncccn3)[C@@H]1CN(C)C2 | -17.4% |
| CCC1CCCN(Cc2nc3ccccc3c(=O)[nH]2)C1 (configuration not stated) | 67.5% |
| CCn1nc(C)c2nc(C)nc(NCCCn3cccn3)c21 | 39.1% |
| O=C(C[S+]([O-])Cc1ccc(F)cc1)N1CCc2sccc2C1 (configuration not stated) | 80.3% |
| O=C(NC1CCCN(c2ccccc2Cl)C1)c1c[nH]nn1 (configuration not stated) | 21.1% |
